Test results from PubChem BioAssay (Tox21).
Unmarked numbers belong to inactive results. Calls of active or inactive are those of the source. The call rests on the fitted dose curve; in most records, active means well fitted curve in the direction sought with a large enough effect in the repeat runs; inconclusive means weak or mixed curves; inactive means flat fitted curve, though single readings scatter.

Experiment: qHTS assay to test for compound auto fluorescence at 535 nm (green) in HepG2 cell free culture (AID 720686)
Settings: Cell-free medium, green autofluorescence 485/535 nm; series mostly up to 91.3 µM; fluorescence, % of fluorescein control: at the top concentration
Source text: U.S. Tox21 Program National Center for Advancing Translational Sciences [NCATS] NIH Chemical Genomics Center [NCGC] U.S. Environmental Protection Agency [EPA] National Institutes of Environmental Health Sciences [NIEHS] National Toxicology Program [NTP] U.S. Food and Drug Administration [FDA] Tox21 Assay Overview: Compound auto fluorescence often interferes with screening of the compound library against various biological targets and signaling pathways. Some of these compounds may have fluorophoric properties. Such properties may interfere with the assay outputs resulting in false positives and/or negatives. To decrease such complications and ensure the compound activities are relevant in terms of biological response, the Tox21 10K compound library was screened for auto fluorescence. From the fluorophores used as reporter signals in our screening assays, the auto fluorescence equivalencies of compounds against three fluorophores have been evaluated: Triamterene, Fluorescein and Rose Bengal sodium for blue, green and red fluorescence, respectively. The fluorescence intensities were measured using Excitation/Emission wavelengths at 405/460nm, 485/535nm and 540/590nm for blue, green and red labels, respectively. This assay includes the green fluorescence data.
Tox21 Assay Protocol Summary: 5 uL of culture medium (MEM containing 10% FBS) per well was dispensed into black wall/clear bottom 1536-well plates using a Multidrop Combi Dispenser (ThermoFisher Scientific, Waltham, MA). After 23 nL compound or DMSO vehicle was transferred into assay plate by a pintool work station (Kalypsys, San Diego, CA), fluorescence intensities in the assay plates were measured by an Envision (PerkinElmer, Shelton, CT) plate reader using three labels for measuring blue, green and red fluorescence at […] 460, 535 and 590nm respectively.
On the % scale 0 is the no-effect control and ±100 the full control effect.

Structure (SMILES)	outcome	fluorescence, % of fluorescein control
OCc1ccc(Cl)cc1Cl	inactive	–
CCCCCCCCCCCC(=O)N(C)CC(=O)O	inactive	–
CC1=CC(=O)CC(C)(C)C1	inactive	–
Cc1ccccc1Cl	inactive	–
C[Si](C)(C)N[Si](C)(C)C	inactive	–
CC(C)(C)NC[C@H](O)COc1nsnc1N1CCOCC1	inactive	–
NC1CCCCC1N (stereo not given)	inactive	–
Cc1ncc(CO)c(CO)c1O	inactive	–
CC(=O)OCc1ccc2c(c1)OCO2	inactive	–
COc1ccc([C@@H]2CC(=O)c3c(O)cc(O[C@@H]4O[C@H](CO[C@@H]5O[C@@H](C)[C@H](O)[C@@H](O)[C@H]5O)[C@@H](O)[C@H](O)[C@H]4O)cc3O2)cc1OC	inactive	–
CCN(CC)CCNC(=O)c1ccc(N)cc1	inactive	–
Cc1ccc(C)c(S(=O)(=O)O)c1	inactive	–
COc1ccc2cc3[n+](cc2c1OC)CCc1cc2c(cc1-3)OCO2	inactive	–
OCCOCCOCCOCCOCCO	inactive	–
OB(O)O	inactive	–
CC/C(C)=N/O	inactive	–
CCCCCCCCO	inactive	–
CCCOC(=O)NCCCN(C)C	inactive	–
O=C(O)Cc1c[nH]c2ccccc12	inactive	–
CN1Cc2c(N)cccc2C(c2ccccc2)C1 (stereo not given)	inactive	–

Structure (SMILES)	outcome	fluorescence, % of fluorescein control
Nc1cccc(N)n1	inactive	–
C=C(CC(=O)O)C(=O)O	inactive	–
O=C1OC(=O)c2c(Cl)c(Cl)c(Cl)c(Cl)c21	inactive	–
COC(=O)CCCCC(=O)OC	inactive	–
CCCCCCCCC(=O)O	inactive	–
CC(C)=CCC/C(C)=C/C=O	inactive	–
O=c1c(O)c(-c2ccc(O)c(O)c2)oc2cc(O)cc(O)c12	inactive	–
OCC(CO)(CO)CO	inactive	–
CC/C=C(\C(=O)N[C@@H]1C(=O)N2C(C(=O)OCOC(=O)C(C)(C)C)=C(COC(N)=O)CS[C@H]12)c1csc(N)n1	inactive	–
Cc1ccncc1	inactive	–
CC(=O)OC[C@H]1O[C@@](COC(C)=O)(O[C@H]2O[C@H](COC(C)=O)[C@@H](OC(C)=O)[C@H](OC(C)=O)[C@H]2OC(C)=O)[C@@H](OC(C)=O)[C@@H]1OC(C)=O	inactive	–
OC[C@H]1O[C@@H](Oc2ccc(O)cc2)[C@H](O)[C@@H](O)[C@@H]1O	inactive	–
CN=C(NC#N)NCCSCc1nc[nH]c1C	inactive	–
CC(COCC(C)OC(=O)c1ccccc1)OC(=O)c1ccccc1 (stereo not given)	inactive	–
COC(=O)/C=C\C(=O)OC	–	0.0044%
CC(O)CNCC(C)O (stereo not given)	inactive	–
O=C(c1ccccc1)c1ccc(O)c(O)c1O	inactive	–
CC(=O)c1nccs1	inactive	–
O=C1C(N(CO)C(=O)NCO)N(CO)C(=O)N1CO (stereo not given)	inactive	–
OC1CCCCC1	inactive	–
